In ChEMBL document CHEMBL3433997, “St. Jude Leishmania screening dataset” (2016):

Columns and labels:
Type in all cases: functional
[1] = molecular target: Solute carrier family 2, facilitated glucose transporter member 1 (Homo sapiens) (UniProt P11166); assay: ST_JUDE_LEISH: Cytotoxicity at 2uM final concentration against transgenic Leishmania Mexicana promastigotes LmGLUT1 that are glucose transport deficient and complemented with the human glucose transporter GLUT1. Activity is measured by DNA content using SYBR green in vitro
Sequence of Solute carrier family 2, facilitated glucose transporter member 1 (Homo sapiens) (P11166 whole entry): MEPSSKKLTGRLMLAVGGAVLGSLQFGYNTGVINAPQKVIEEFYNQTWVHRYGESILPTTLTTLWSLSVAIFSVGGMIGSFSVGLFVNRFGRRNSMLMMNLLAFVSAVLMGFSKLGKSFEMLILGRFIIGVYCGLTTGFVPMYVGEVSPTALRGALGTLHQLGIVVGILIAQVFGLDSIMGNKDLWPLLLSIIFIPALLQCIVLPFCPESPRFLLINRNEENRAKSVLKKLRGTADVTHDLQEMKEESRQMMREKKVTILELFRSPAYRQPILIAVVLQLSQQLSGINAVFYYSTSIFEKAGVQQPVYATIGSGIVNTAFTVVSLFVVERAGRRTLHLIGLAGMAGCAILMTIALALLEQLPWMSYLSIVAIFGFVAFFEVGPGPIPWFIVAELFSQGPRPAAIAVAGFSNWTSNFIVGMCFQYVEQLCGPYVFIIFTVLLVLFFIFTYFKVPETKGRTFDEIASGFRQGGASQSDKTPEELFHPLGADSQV

[2] = molecular target: Hexose transporter 1 (Plasmodium falciparum) (UniProt O97467); assay: ST_JUDE_LEISH: Cytotoxicity at 2uM final concentration against transgenic Leishmania Mexicana promastigotes LmPfHT that are glucose transport deficient and complemented with the Plasmodium falciparum hexose transporter. Activity is measured by DNA content using SYBR green in vitro
[3] = molecular target: Glucose transporter (Leishmania mexicana) (UniProt O61059); assay: ST_JUDE_LEISH: Cytotoxicity at 2uM final concentration against transgenic Leishmania Mexicana promastigotes LmGT2 that are glucose transport deficient and complemented with the L. Mexicana glucose transporter 2. Activity is measured by DNA content using SYBR green in vitro

Compound	inhibition [1] [%]	inhibition [2] [%]	inhibition [3] [%]
COc1ccc2ncc(F)c(CCN3CCC(NCc4cnc5c(c4)NC(=O)CS5)CC3)c2c1	1.52	2.49	2.03
Cc1cc(=NN=CC=Cc2ccccc2)c2ccc(F)cc2[nH]1	-1.45	2.91	-0.62
CS(=O)(=O)c1cccc(-c2ccc3oc(C(N)=O)c(NC(=O)c4cccs4)c3c2)c1	7.71	6.5	5.71
CCOC(=O)c1ccc(-c2c(C(F)(F)F)noc2-c2cc(CC)c(OC)cc2O)o1	3.34	2.22	1.45
COc1ccc2ncc(C#N)c(CCN3CCC(NCc4ccc5c(c4)OCCO5)CC3)c2c1	48.5	64.6	83.2
COc1c(C2CCN(CCCCNC(=O)c3oc(-c4ccc(Cl)cc4)cc3CO)CC2)ccc2c1CCCC2	1.58	1.81	3.08
CC[C@H](C)CNC(=O)c1ccc(-c2cccc(CN3CCC(N4CCCC4)CC3)c2)nc1	0.61	0.29	0.34
O=C(O)CCSSc1cccc[n+]1[O-]	29.9	48.3	3.25
CCCCC(CCCC)CN1C(=O)C(c2ccccc2)(c2ccccc2)N=C1N	1.9	1.66	0.77
CN1CCN(c2ccc(Cl)cc2NC(=O)C2COc3ccccc3O2)CC1 (stereo not given)	0.88	1.77	-1.34
CC(C)(C)c1ccc(OC(=O)c2ccc(NC(=O)N[C@@H](Cc3ccc(O)cc3)C(=O)NC3CCN(Cc4ccc(O)cc4)C3)cc2)cc1 (stereo not given in full)	9.86	4	9.56
CC(=O)N1N=C(c2ccccc2)Sc2c1nc(-c1ccc(Cl)cc1)n2C(C)=O	1.37	1.41	3.09
CC(C)C1=C[C@H]2C[C@]3(C4OCCO4)[C@@H]4CC[C@@H](C)[C@H]4C[C@@]2(COCc2cccc(C#N)c2)[C@]13C(=O)OC(c1ccccc1)c1ccccc1	4.12	3.24	2.75
Fc1ccc2c(NN=Cc3ccccc3)ccnc2c1	2.29	1.07	-1.55
COc1ccc(C=Cc2ccc(-c3c(C)[nH]c(C)c(Cl)c3=O)cc2)cc1OC	-0.83	-2.94	0.92
Cc1ccc(-c2cccc3c(NC(=O)Nc4ccc5nccc(N6CCN(C)CC6)c5c4)cccc23)cn1	0.51	0.17	7.64
CN1CCCC(CN2CCN(Cc3cccc(-c4ccc(-c5nc6ccccc6[nH]5)cc4)c3)CC2)C1 (stereo not given)	7.48	9.12	6.63
O=C(NCCN1CCOCC1)c1ccc(CNC(=O)c2ccc(O)c(-c3ccc(Cl)c(Cl)c3)c2)cc1	1.82	2.76	1.84

Compound	inhibition [1] [%]	inhibition [2] [%]	inhibition [3] [%]
Cc1cccc2nc(-c3ccc(-c4cccc(CN5CCCC5CN)c4)cc3)[nH]c12 (stereo not given)	1.08	1.46	1.07
Cc1cc(=O)[nH]c2cc(Nc3ccnc(Nc4cccc(C(N)=O)c4)n3)ccc12	3.02	3.83	3.24
COc1ccc2ccc(F)c(CCN3CCC(NCc4cc5c(cn4)OCCO5)CC3)c2n1	8.37	14	22.4
O=C1c2ccc([N+](=O)[O-])cc2C(=O)N1c1ccc2[nH]ncc2c1	2.79	1.54	0.95
COc1ccc(Cn2c(Nc3cccc(C(F)(F)F)c3)nc3cc(C(=O)NC(C)C)cnc32)cc1Cl	10.3	9.69	10.9
COc1cc(C(=O)Nc2ccc(-c3nc4ccccc4[nH]3)cc2)cc(OC)c1OC	2.49	2.26	3.39
Cc1ccccc1CNc1noc(-c2c(F)cccc2Cl)n1	4.28	5.55	5.34
CCc1c(CCNCCCCCCNCCc2ccc(Br)cc2)ccc(OC)c1OC	36.3	10.9	103
O=C(NCCCN1CCN(c2cccc(Cl)c2)CC1)c1ccc(-c2nc3cc(Cl)c(Cl)cc3[nH]2)cc1	11.3	8.6	13.7
O=C1Nc2cccc3c2C1(CCCCN1CCC(c2c(-c4ccccc4)[nH]c4ccccc24)CC1)CCC3 (stereo not given)	3.04	2.74	-0.14
CCCCOc1cc2ncc(C(=O)OCC)c(O)c2cc1OCCCC	0.09	0.46	-3.15
CC1(C)NC(N)=NC(=N)N1OCCCOc1ccc([N+](=O)[O-])cc1	0.81	0.61	0.11
COc1cc2nc(N(C)Cc3cccc(I)c3)nc(N)c2cc1OC	4.75	7.24	1.56
CN1CCN(CCCN(Cc2cccc(-c3ccc(CNCc4ccc5c(c4)OCO5)cc3)c2)C(=O)CCC2CCCC2)CC1	51.2	45.7	34.4
CS(=O)(=O)N(c1ccccc1)c1cc(C(=O)N[C@@H](Cc2ccccc2)[C@H](O)CNC2CCCCC2)cc(N2CCCC2=O)c1	1.9	1.63	0.49
Cc1ccc(-c2nc(Nc3ccncc3)c3ccccc3n2)s1	5.34	3.16	0.88
Cc1cccc2nc(-c3cccc(-c4cccc(NC(=O)Nc5cccc(C#N)c5)c4)c3)[nH]c12	11.2	10.1	10.3
